# A selection: hits, their analogues and other compounds. The true share with any hit is near 19%.
# uPA surface inh: blocks generation of uPA at the cell surface. cell surface uPA generation assay, qHTS. Potency, µM (top dose mostly 38.3 µM), for inactives: at the highest dose activity change, negative = inhibition, hits mostly inhibitors. hit rate 0.31% among 330,000; active = well fitted inhibition curve with a large enough effect; inconclusive = small, poorly fitted or top-dose-only effect; inactive = no such curve, though single readings can be large or run the other way; tested in mouse RAW 264.7 cells; also: potency is read from the fitted curve at half-maximal effect; nearly all actives have a fitted effect of over 55% in size
# DT40 TDP1 CPT: DT40-hTDP1 cell growth loss with CPT | chicken DT40 Tdp1-/-;hTDP1 cells + 20 nM CPT, ATP luminescence, 48 h | Potency, µM (highest dose often 46.2 µM), for the others: at the highest dose activity change, negative = growth inhibition, usual class: inhibitors | hit rate 12% among 420,000 | AID 686979; also: potency is read from the fitted curve at half-maximal effect; nearly all actives have a fitted effect of over 55% in size
#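 Chicken DT40 Tdp1-/- cells complemented with human TDP1, 400 cells/well, exposed to compounds plus 20 nM camptothecin for at least 48 h at 37 C; viability read as ATP content by CellTiter-Glo luminescence.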
# HT1080 IDH1KD tx: HT-1080 IDH1 knockdown cell toxicity (counter line); AID 686971; hit rate 2% among 360,000; HT-1080 IDH1 knockdown viability, ATP luminescence, 48 h; Potency, µM (series often up to 46.1 µM), without a hit: at the highest dose activity, negative = toxicity, most hits filed as cytotoxic;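 also: potency is read from the fitted curve at half-maximal effect; 0% = DMSO wells and -100% = cell-free medium wells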
#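 Luminescent ATP read-out (CellTiter-Glo, 10 min at room temperature) after 48 h compound exposure at 37 °C gave viability of IDH1-knockdown HT-1080 cells. Activity was normalised to DMSO and cell-free wells, then fitted as concentration-response curves.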
# HT1080NT lethal: kills 2HG-producing HT-1080-NT fibrosarcoma cells. HT-1080-NT fibrosarcoma viability, CellTiter-Glo ATP luminescence, 48 h. Potency, µM (doses to about 46.1 µM), for the others: at the highest dose activity, negative = less viability, actives largely listed as cytotoxic. hit rate 1.6% among 360,000. AID 686970;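 also: NT is the 2HG producing partner of a matched IDH1 knockdown line; potency is read from the fitted curve at half-maximal effect; 0% = DMSO-treated cells and -100% = media-only wells without cells; nearly all actives have a fitted effect of over 55% in size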
#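 Compounds were tested in concentration-response format on HT-1080-NT cells for 48 hours at 37 degrees C. Cell viability came from CellTiter-Glo luminescence; curves were classified by r2, response magnitude and activity.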
# IL-1B inflam inh: inflammasome signaling inhibition, IL-1 beta readout. THP-1 LPS/ATP IL-1B secretion, AlphaLISA, 16 h; hits give low values. activity change, % at 57.5 µM. hit rate 4.7% among 360,000. AID 743279; in the data active = activity change below about -50%; inconclusive = mostly about -30% to -49%
#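 Secreted IL-1B measured by AlphaLISA bead assay after 16 h compound exposure of THP-1 cells; compounds (final up to 57.5 uM) added 1 h before LPS (250 ng/mL) and ATP (1.25 mM) stimulation; lower signal means less secretion.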
# DT40 TDP1 no CPT: qHTS for Inhibitors of human tyrosyl-DNA phosphodiesterase 1 (TDP1): qHTS in cells in absence of CPT; Potency, µM (highest dose often 46.2 µM), for the others: at the top dose activity change, negative = growth inhibition, hits mostly inhibitors; hit rate 15% among 420,000; DT40 Tdp1-/- hTDP1 cells, no CPT, ATP luminescence, 48 h; also: potency is read from the fitted curve at half-maximal effect; nearly all actives have a fitted effect of over 55% in size
#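 Camptothecin absent (DMSO only). Human TDP1-complemented DT40 knockout cells, 400 cells/well, 37 °C for minimum 48 hr; ATP measured via CellTiter-Glo, 30 min dark incubation, luminescence.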
# Starred values were filed as active, the others as inactive; u = inconclusive; x = no result given. Unless noted, calls follow the shape of the dose curve; as a rule, active = well fitted curve in the direction sought with a large enough effect; inconclusive = small, poorly fitted or top-dose-only effect, or another doubt; inactive = no such curve, though single readings can be large; an effect the other way counts as inactive or inconclusive. Unless noted, % is scaled to controls: 0 for no effect and ±100 for the full control effect.
SMILES,uPA surface inh,DT40 TDP1 CPT,HT1080 IDH1KD tx,HT1080NT lethal,IL-1B inflam inh,DT40 TDP1 no CPT
COc1ccc(CCN(C)C/C=C/c2ccccc2[N+](=O)[O-])cc1OC,-7.2%,u,1.3%,-4.1%,u,u
COCCn1c(-c2ccsc2)nc2c1c(=O)[nH]c(=O)n2CC(C)C,-3.1%,-1.0%,12.9%,16.0%,-19.3,-8.4%
O=[N+]([O-])c1ccc(/C=N/NC(=S)Nc2ccc(Cl)cc2Cl)s1,u,5.8µM*,u,u,25.3,5.17µM*
CC1CN(C(=O)CCc2ccccc2)C(C)CN1C(=O)CCc1ccccc1 (stereo not drawn),-0.5%,u,-4.8%,2.8%,-2.6,23.1µM*
CCN(CC)C(=O)c1sc2c(c1C)c(=O)n(Cc1ccccc1)c(=O)n2CC(=O)Nc1ccc(OC)cc1,x,u,x,x,x,-18.7%
CCc1ccc(OCc2nc(-c3ccc(OC)cc3)no2)c(Br)c1,x,-11.9%,x,x,x,u
Nc1ncnc2c1ncn2-c1ccccc1Cl,-6.5%,-5.9%,11.5%,1.7%,-6.1,1.8%
O=C(NNC(=O)c1cccc2ccccc12)c1ccc(Cl)cc1,-1.5%,1.6%,17.5%,0.7%,-13.5,u
CCCCn1c(=N)n(CC(=O)c2ccc(Br)s2)c2ccccc21,u,5.17µM*,u,u,-97.9*,4.11µM*
C#CCN(C[C@@H]1[C@@H](OC(=O)NCc2ccccc2)[C@@H](OC(=O)NCc2ccccc2)CN(C(=O)OC(C)C)N1C(=O)OC(C)C)S(=O)(=O)c1ccc(C)cc1,x,20.6µM*,-6.3%,-0.7%,-57.6*,11.6µM*
COc1ccc(Cl)cc1N1C(=NC(=O)C2CCCO2)SC2CS(=O)(=O)CC21 (stereo not drawn),-1.1%,-0.4%,7.4%,-0.5%,47.0,9.4%
COc1ccc(/C=N/NC(=O)c2cc(OC)c(OC)c(OC)c2)cc1CN1CCc2cc(OC)c(OC)cc2C1C (stereo not drawn),-8.9%,u,13µM*,u,25.5,u
CCOC(=O)C1=C(CNCc2ccc(Cl)cc2)NC(=O)NC1c1ccccc1 (stereo not drawn),x,-7.3%,x,x,x,u
Cc1ccccc1Cn1c(CN2CCN(c3cc(Cl)ccc3C)CC2)nc2c1c(=O)[nH]c(=O)n2C,x,u,x,x,x,13µM*
CC(Oc1cccc(Cl)c1)C(=O)Nc1ccc(S(=O)(=O)N(C)C2CCN(C)CC2)cc1 (stereo not drawn),-10.7%,u,-7.2%,-1.3%,-56.9*,u
COc1ccc(O)c(C(=O)c2cnn(-c3ccccc3)c2)c1,1.1%,-0.9%,-20.2%,u,10.2,-9.5%
NC(=O)NC(CC(=O)OCC(=O)Nc1nnc(-c2ccccc2)o1)c1ccc(Cl)cc1 (stereo not drawn),x,2.5%,-0.1%,11.9%,0.1,3.4%
C[C@H]1CN(CCc2ccccc2)C(=O)[C@@H]1CC(=O)NCc1ccccc1,5.5%,u,11.3%,24.0%,21.2,u
CCOC(=O)C1CCN(C(=O)COC(=O)c2ccc3[nH]c4c(c3c2)CCCC4)CC1,-0.8%,13µM*,-24.1%,-13.1%,u,11.6µM*
CCOC(=O)c1cccc(NC(=O)c2cc3c(-c4cccc(OC)c4)nn(C)c3s2)c1,x,16.4µM*,x,x,x,16.4µM*
CC(=O)Nc1ccc(NS(=O)(=O)c2ccc3c(c2)n(C)c(=O)n3C)cc1,5.0%,-1.0%,-2.5%,-16.4%,-4.3,-2.0%
CCc1ccc2oc(C(=O)NCC(c3ccc(Cl)cc3)N3CCOCC3)c(C)c2c1 (stereo not drawn),x,8.2µM*,x,x,x,8.2µM*
O=[N+]([O-])c1ccc(-c2c[nH]c(=S)[nH]2)cc1,4.6%,16.4µM*,5.2%,0.4%,12.1,u
Cc1cccc(Cn2cc(/C=C/[N+](=O)[O-])c3ccccc32)c1,-10.8%,23.1µM*,23.1µM*,u,-67.5*,u
Cc1nc2ccccc2c2oc(C(=O)N3CCN(c4ccc([N+](=O)[O-])cc4)CC3)cc12,1.2%,u,5.5%,-0.1%,14.0,u
SMILES,uPA surface inh,DT40 TDP1 CPT,HT1080 IDH1KD tx,HT1080NT lethal,IL-1B inflam inh,DT40 TDP1 no CPT
CC(=O)Nc1ccc(Nc2ncnc3c2c(-c2ccccc2)cn3-c2ccc(C)c(Cl)c2)cc1,x,9.2µM*,x,x,x,8.2µM*
Oc1c(Br)cc(/C=N/Nc2nncc3ccccc23)cc1Br,-4.7%,u,2.4%,10.7%,-5.1,23.1µM*
COc1ccc(-c2c/c(=N\c3nc(-c4ccccc4)c(C)s3)c3ccccc3o2)cc1O,-11.5%,5.8µM*,5.8µM*,5.8µM*,18.4,4.11µM*
O=C(Nc1nnc(C(F)(F)F)s1)c1ccc(Br)s1,-14.4%,13µM*,u,u,-54.7*,14.6µM*
O=C(NCc1ccc(F)cc1)c1cc(C2CCCCN2S(=O)(=O)c2ccc(F)cc2F)on1 (stereo not drawn),x,23.1µM*,6.4%,15.9%,2.3,u
COc1cccc(CNC(=O)c2sc3ncccc3c2-n2c(C)ccc2C)c1OC,x,10.3µM*,x,x,x,13µM*
Cc1c(C(=O)Nc2ccc(-c3nc4cc(Cl)ccc4o3)cc2)oc2ccccc12,x,15.5%,x,x,x,-10.9%
Cc1ccc(N2CC(O)CSC2=Nc2ccccc2)cc1 (stereo not drawn),x,u,-18.5%,-12.6%,-19.6,u
O=C1C=C(c2ccc3[nH]ccc3c2)C[C@@H](c2ccc(Cl)cc2)C1,-8.4%,u,u,u,0.0,u
CNc1ccc(Oc2nc([N+](=O)[O-])nn2C)cc1,-0.2%,4.7%,3.0%,3.4%,7.9,-1.1%
CN(C)CCCN(C(=O)c1ccc(S(=O)(=O)N2CCc3ccccc3C2)cc1)c1nc2c(F)cccc2s1,-2.0%,u,-11.7%,-6.8%,-51.1*,u
CCN(CC)CCN(C(=O)c1ccc2c(c1)CCCC2)c1nc2ccc(OC)cc2s1,6.8%,18.4µM*,u,-28.1%,4.4,u
CCOC(=O)N1CCc2c(sc3c2C(=O)NC(c2ccc(N(C)C)cc2)N3)C1 (stereo not drawn),x,2.31µM*,x,x,x,3.66µM*
Cc1ccc(CNC(=O)CN2C(=O)C3CCCCN3c3ccc(C(=O)N4CCCC4)cc32)cc1 (stereo not drawn),x,-7.5%,x,x,x,-7.5%
CCCCNC(=O)C1(C)CCN1C(=O)c1ccc(C)c(F)c1 (stereo not drawn),x,-5.0%,u,15.8%,36.4,-0.3%
CCN(CC(=O)NCC1CCCO1)S(=O)(=O)c1ccc2ccccc2c1 (stereo not drawn),-9.2%,20.1%,24.8%,11.3%,0.6,-1.4%
CCOc1ccccc1NC(=O)c1nn(-c2ccc(C)cc2)c(=O)n(C)c1=O,x,-25.3%,x,x,x,-13.6%
